Source: PubChem BioAssay AID1159580 (chemical genetic matrix, 2015)
Among all 5,500 compounds or so, about 2,000 (36%) were called active. Roughly 18% stayed inconclusive and do not appear here. No stated cut-off is given here; in the data, active means normalized growth mostly below about 0.91 (no sharp cut-off); inconclusive means no clear call, values can overlap the other calls; inactive means mostly above about 0.92. Some of the results follow.

Test: chemical genetic growth profiling, strain panel (AID 1159580);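 further: tested at 20 µM; growth read once vehicle control cultures reached saturation at 30 °C; 1 = growth at the plate median or of vehicle wells; lower values mean less growth of the strain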
Conditions: S. cerevisiae deletion strains, growth OD
[1] = locus YHR030C, strain SLT2, active compounds read low
[2] = locus YJL187C, strain SWE1, active compounds read low

Measured: normalized growth

CN(C)c1ccc(-c2n[nH]c(=O)c3ccccc23)cc1[N+](=O)[O-]
inactive: locus YAL013W, strain DEP1, active compounds read low 0.966 | locus YBR229C, strain ROT2, active compounds read low 0.986 | locus YCL061C, strain MRC1, active compounds read low 0.98 | locus YDL101C, strain DUN1, active compounds read low 1 | locus YDR150W, strain NUM1, active compounds read low 0.981 | locus YGR078C, strain PAC10, active compounds read low 1 | [1] 0.875 | locus YHR087W, strain rtc3, active compounds read low 0.982 | [2] 0.978 | locus YJR043C, strain POL32, active compounds read low 0.963 | locus YJR075W, strain HOC1, active compounds read low 0.99 | locus YKL190W, strain CNB1, active compounds read low 1.01 | locus YLR039C, strain RIC1, active compounds read low 1.09 | locus YLR058C, strain SHM2 (second series), active compounds read low 0.994 | locus YLR085C, strain ARP6, active compounds read low 0.882 | locus YLR262C, strain YPT6, active compounds read low 1.08 | locus YML094W, strain GIM5, active compounds read low 0.891 | locus YMR219W, strain ESC1, active compounds read low 0.999 | locus YMR263W, strain SAP30, active compounds read low 0.961 | locus YNL153C, strain GIM3, active compounds read low 0.979 | locus YNL298W, strain CLA4 (second series), active compounds read low 0.891 | locus YNL322C, strain KRE1, active compounds read low 1.03 | locus YNR030W, strain Alg12, active compounds read low 0.955 | locus YPL055C, strain LGE1, active compounds read low 0.886 | locus YPL241C, strain CIN2, active compounds read low 0.96 | locus YPR135W, strain CTF4, active compounds read low 0.97
active: locus YEL061C, strain CIN8, active compounds read low 0.907

NC(=O)CS(=O)C(c1ccccc1)c1ccccc1 (stereo unspecified)
inactive: locus YAL021C, strain ccr4, active compounds read low 1.01 | locus YAL026C, strain drs2, active compounds read low 1.04 | locus YAL030W, strain snc1, active compounds read low 1.02 | locus YBL061C, strain skt5, active compounds read low 1.02 | locus YBR009C, strain hhf1, active compounds read low 0.976 | locus YBR023C, strain chs3, active compounds read low 1.03 | locus YBR171W, strain sec66, active compounds read low 1.02 | locus YBR231C, strain swc5, active compounds read low 1 | locus YBR279W, strain paf1, active compounds read low 1.02 | locus YCL011C, strain gbp2, active compounds read low 1.02 | locus YCL016C, strain dcc1, active compounds read low 1.04 | locus YCL069W, strain vba3, active compounds read low 0.998 | locus YCR088W, strain abp1, active compounds read low 1.01 | locus YDL005C, strain med2, active compounds read low 1.03 | locus YDL040C, strain nat1, active compounds read low 0.998 | locus YDR001C, strain nth1, active compounds read low 1 | locus YDR069C, strain doa4, active compounds read low 1.02 | locus YDR137W, strain rgp1, active compounds read low 1.05 | locus YDR159W, strain sac3, active compounds read low 0.939 | locus YDR195W, strain ref2 0.981 | locus YDR297W, strain sur2, active compounds read low 0.994 | locus YDR334W, strain swr1, active compounds read low 1 | locus YDR335W, strain msn5, active compounds read low 1.02 | locus YDR392W, strain spt3, active compounds read low 0.968 | locus YEL003W, strain gim4, active compounds read low 0.99 | locus YEL037C, strain rad23, active compounds read low 1.01 | locus YEL061C, strain CIN8 (second series), active compounds read low 1.01 | locus YER015W, strain faa2, active compounds read low 1.01 | locus YER016W, strain bim1, active compounds read low 1.02 | locus YER111C, strain swi4, active compounds read low 1.01 | locus YER155C, strain BEM2 (second series), active compounds read low 1.02 | locus YFR010W, strain ubp6, active compounds read low 0.987 | locus YGL167C, strain pmr1, active compounds read low 1 | locus YGL173C, strain kem1, active compounds read low 1 | locus YGL227W, strain vid30, active compounds read low 1.01 | locus YGL240W, strain doc1, active compounds read low 1.01 | locus YGL253W, strain hxk2, active compounds read low 1.03 | locus YHR013C, strain ard1, active compounds read low 1.05 | locus YHR027C, strain rpn1, active compounds read low 1.01 | [1] 1.04 | locus YHR079C, strain IRE1, active compounds read low 1.04 | locus YHR142W, strain chs7, active compounds read low 1.01 | locus YJL092W, strain hpr5, active compounds read low 1 | locus YJL095W, strain BCK1 (second series), active compounds read low 1.02 | locus YJL095W, strain BCK1, active compounds read low 0.996 | locus YJL115W, strain asf1, active compounds read low 1.01 | locus YJL129C, strain trk1, active compounds read low 1.04 | locus YJL154C, strain vps35, active compounds read low 1.01 | locus YJL164C, strain tpk1, active compounds read low 0.988 | locus YJL166W, strain qcr8, active compounds read low 0.982 | [2] 1.01 | locus YJR066W, strain TOR1, active compounds read low 0.977 | locus YKL160W, strain elf1, active compounds read low 1.05 | locus YKR026C, strain gcn3, active compounds read low 1.01 | locus YKR091W, strain srl3, active compounds read low 1.01 | locus YLL001W, strain dnm1, active compounds read low 0.972 | locus YLL026W, active compounds read low 1 | locus YLL041C, strain sdh2, active compounds read low 1 | locus YLR027C, strain aat2, active compounds read low 0.985 | locus YLR113W, strain HOG1, active compounds read low 0.961 | locus YLR221C, strain rsa3, active compounds read low 0.977 | locus YLR258W, strain gsy2, active compounds read low 1.03 | locus YLR262C, strain YPT6 (second series), active compounds read low 1.01 | locus YLR320W, strain mms22, active compounds read low 0.958 | locus YLR342W, strain FKS1, active compounds read low 1.02 | locus YLR357W, strain rsc2, active compounds read low 0.997 | locus YLR370C, strain arc18, active compounds read low 1.02 | locus YLR384C, strain iki3, active compounds read low 1.02 | locus YML120C, strain ndi1, active compounds read low 0.981 | locus YMR058W, strain fet3, active compounds read low 1.02 | locus YMR125W, strain sto1, active compounds read low 1.04 | locus YMR129W, active compounds read low 1.01 | locus YMR205C, strain PFK2, active compounds read low 1.01 | locus YMR231W, strain pep5, active compounds read low 0.999 | locus YNL071W, strain lat1, active compounds read low 1.02 | locus YNL183C, strain NPR1, active compounds read low 0.958 | locus YNL209W, strain ssb2, active compounds read low 1.01 | locus YNL248C, strain rpa49, active compounds read low 1.04 | locus YNL322C, strain KRE1 (second series), active compounds read low 1.02 | locus YNR049C, strain mso1, active compounds read low 1.03 | locus YOR001W, strain rrp6, active compounds read low 0.928 | locus YOR070C, strain gyp1, active compounds read low 1.01 | locus YOR080W, strain dia2, active compounds read low 1.01 | locus YOR083W, strain WHI5, active compounds read low 0.976 | locus YOR106W, strain vam3, active compounds read low 1.02 | locus YOR231W, strain MKK1, active compounds read low 1.02 | locus YOR265W, strain rbl2, active compounds read low 1.01 | locus YOR270C, strain vph1, active compounds read low 1.05 | locus YOR290C, strain snf2, active compounds read low 1.06 | locus YPL051W, strain arl3, active compounds read low 1.06 | locus YPL078C, strain atp4, active compounds read low 1.05 | locus YPL106C, strain sse1, active compounds read low 1.04 | locus YPL240C, strain hsp82, active compounds read low 1 | locus YPL256C, strain CLN2, active compounds read low 1.06
